The supplement of paper PMC7156485
± gives the standard deviation of the averaged measurements.

system: TDF; assay: cell number relative to DMSO (% of DMSO); higher = more cells (less growth inhibition / toxicity); settings: concentration: 10 µM; 24 h
How it was run: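 Treatment: HCC1569 and TDF cells, 800 per well in 384-well plates with RPMI and 10% FBS, were given compounds at 10 µM for 24 h at 37 °C, in triplicate. Readout: after 3.7% formaldehyde fixation, cells were stained with a rabbit anti-H1.0 antibody, an AlexaFluor 647 secondary and DAPI. Reported values are H1.0 nuclear intensity or cell number as percent of the plate control, taken as the median of replicates, with positional smoothing for HCC1569.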
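Also: TDF denotes transformed human dermal fibroblasts of mesenchymal origin.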

Structure (SMILES) | cell number
CC1CC(C)C(=O)C(C(O)CC2CC(=O)NC(=O)C2)C1 (stereo not drawn) [Cycloheximide] | 41.7
COc1cc(C2c3cc4c(cc3C(O)C3COC(=O)C23)OCO4)cc(OC)c1O (stereo not drawn) [4'-Demethylpipodophyllotoxin] | 12.7
COc1ccc2c(c[n+](C)c3c4cc5c(cc4ccc23)OCO5)c1OC.[Cl-] [Chelerythrine Chloride] | 98.2
Cc1sc2ccccc2c1CC1=NCCN1.O=C(O)C(=O)O [Benazoline oxalate] | 106
NCC(CC(=O)O)c1ccc(Cl)cc1 (racemic) | 112
CC(C)(C)NCC(O)c1ccccc1Cl.Cl (stereo not drawn) [Tulobuterol hydrochloride] | 110
CCCCc1ccc(C(=O)O)nc1 [Fusaric acid] | 110
Cl.Cl.Oc1ccc2c3c1OC1c4[nH]c5c(c4CC4(O)C(C2)N(CC2CC2)CCC314)CC1(O)C2Cc3ccc(O)c4c3C1(CCN2CC1CC1)C5O4 (stereo not drawn) [nor-Binaltorphimine dihydrochloride] | 114
CC=C1CN2CCC34C(=C(CC=O)C1CC23)Nc1ccccc14 (stereo not drawn) [Norfluorocurarine] | 104
CCNC(=O)C[C@@H]1N=C(c2ccc(Cl)cc2)c2cc(OC)ccc2-n2c(C)nnc21 | 71.9
COC(=O)c1cc2c(cn1)[nH]c1ccccc12 [Methyl beta-carboline-3-carboxylate] | 105
COC1C=C2CCN(C)C2C2c3cc4c(cc3C(=O)OC12)OCO4.O=[N+]([O-])O (stereo not drawn) [Ungerine nitrate] | 107
CCCCC(C#N)(Cn1cncn1)c1ccc(Cl)cc1 (stereo not drawn) [Myclobutanil] | 92.6
CC(C)CC1C(=O)N2CCCC2C2(O)OC(NC(=O)C3C=C4c5cccc6[nH]c(Br)c(c56)CC4N(C)C3)(C(C)C)C(=O)N12.CS(=O)(=O)O (single isomer, unassigned; (+)) [(+)-Bromocriptine methanesulfonate] | 103
Fc1cc(F)c2c(c1)C1C=CCC1C(c1cccnc1)N2 (stereo not drawn) | 52.7
CC12CCC3C(CCC4=C(O)C(=O)CCC43C)C1CCC2=O (stereo not drawn) [Formestane] | 98.1
Cl.NCC#Cc1ccccc1 [3-Phenylpropargylamine hydrochloride] | 110

Structure (SMILES) | cell number
CC1=C(O)C(=O)C=C2C1=CC=C1C2(C)CCC2(C)C3CC(C)(C(=O)O)CCC3(C)CCC12C (stereo not drawn) [Celastrol] | 64
COc1cc(C2c3cc4c(cc3C(O)C3COC(=O)C23)OCO4)cc(OC)c1OC (stereo not drawn) [Podophyllotoxin] | 10.1 ± 0.34
CC(C)CC1C(=O)N2CCCC2C2(O)OC(NC(=O)C3C=C4c5cccc6[nH]c(Br)c(c56)CC4N(C)C3)(C(C)C)C(=O)N12.CS(=O)(=O)O (stereo not drawn) [Bromocriptine mesylate] | 102.8 ± 0.3
C=CC12CN(C)C3C4COC(CC41)C1(C(=O)Nc4ccccc41)C32.Cl (stereo not drawn) | 111
CN1C2CCCC1CC(=O)C2.Cl | 89.2
Cl.c1ccc(C2CC2)c(OCC2=NCCN2)c1 [Cirazoline hydrochloride] | 109
Cl.O=C1CCC2(O)C3Cc4ccc(O)c5c4C2(CCN3CC2CC2)C1O5 (stereo not drawn) [Naltrexone.HCl] | 100
Cl.O=C1CCC2(O)C3Cc4ccc(O)c5c4C2(CCN3CC2CC2)C1O5 (stereo not drawn) [Naltrexone hydrochloride] | 115
CCCC(=O)OCC[N+](C)(C)C [Butyrylcholine] | 104
CCS(=O)(=O)Nc1cccc(C(=C2CCCCC2)c2cnc[nH]2)c1 | 101
Cc1ncc(CNC(=O)N(CCCl)N=O)c(N)n1.Cl [Nimustine hydrochloride] | 64.7
O=C1C=CC(=O)C=C1 [p-Benzoquinone] | 99.8
COC(C(=O)C(O)C(C)O)C1Cc2cc3cc(OC4CC(OC5CC(O)C(OC)C(C)O5)C(OC(C)=O)C(C)O4)c(C)c(O)c3c(O)c2C(=O)C1OC1CC(OC2CC(OC3CC(C)(O)C(OC(C)=O)C(C)O3)C(O)C(C)O2)C(O)C(C)O1 (stereo not drawn) [Chromomycin A3] | 19.4
CCCCCN(C)CCC(O)(P(=O)([O-])O)P(=O)(O)O.[Na+] | 105
CC1(C(=O)O)C2CCC(O2)C1(C)C(=O)O (stereo not drawn) [Cantharidic Acid] | 13.6
C[N+]1(C)CCOC(O)(c2ccc(-c3ccc(C4(O)C[N+](C)(C)CCO4)cc3)cc2)C1.[Br-].[Br-] (stereo not drawn) [Hemicholinium-3] | 106
